# Data from PubChem BioAssay AID631 (The Scripps Research Institute Molecular Screening Center, 2007).
# Out of some 200,000 compounds screened, about 810 (0.41%) were called active. The sample holds actives, similar compounds and a random draw of the others, so the mix is not that of the screen. Rule as the data show it: active = activation above about 19%; inactive = the rest.
# Molecular target: Peroxisome proliferator-activated receptor gamma (Homo sapiens) (UniProt P37231)
# Test: enhancers of SRC-1 binding to PPARgamma – biochemical, primary screen (AID 631);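 also: 0% = DMSO and 100% = reference agonist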
# Settings: PPARgamma-SRC-1 coactivator recruitment biochemical assay; at 8 µM; active compounds read high
# Chain of Peroxisome proliferator-activated receptor gamma (Homo sapiens) (P37231 whole entry, looked up): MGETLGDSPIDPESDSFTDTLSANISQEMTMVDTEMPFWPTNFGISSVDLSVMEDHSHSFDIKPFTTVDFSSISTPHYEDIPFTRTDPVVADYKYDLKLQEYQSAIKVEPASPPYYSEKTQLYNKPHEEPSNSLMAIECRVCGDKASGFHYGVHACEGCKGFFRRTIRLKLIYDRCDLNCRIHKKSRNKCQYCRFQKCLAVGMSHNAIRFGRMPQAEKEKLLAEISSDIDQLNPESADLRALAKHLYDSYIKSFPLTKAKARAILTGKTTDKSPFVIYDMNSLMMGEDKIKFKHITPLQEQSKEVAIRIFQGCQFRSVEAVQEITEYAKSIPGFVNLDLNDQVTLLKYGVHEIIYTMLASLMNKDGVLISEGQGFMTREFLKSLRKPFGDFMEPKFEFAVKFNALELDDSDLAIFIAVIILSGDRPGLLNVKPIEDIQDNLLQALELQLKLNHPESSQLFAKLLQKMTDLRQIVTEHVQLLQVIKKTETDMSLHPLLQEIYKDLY
row,SMILES,activation
1,COC(=O)c1[nH]c2ccccc2c1NS(=O)(=O)c1ccc(OC)cc1OC,6.1% (inactive)
2,Cc1cc(C)cc(C(=O)N(CCc2ccccc2)C2=CC3CCC(C2)N3C)c1 (configuration not stated),-4.8% (inactive)
3,Cc1nnc(SCCCCSc2nnc(C)c(=O)[nH]2)[nH]c1=O,4.2% (inactive)
4,COc1cccc(CNC(=O)Cc2csc(Nc3nc(=S)[nH]c4ccccc34)n2)c1,-3.6% (inactive)
5,COC(=O)c1cccnc1NC(=S)NC(C)C,5.1% (inactive)
6,Fc1ccc(COc2cccc(-c3n[nH]c(=S)o3)c2)cc1,61.7% (active)
7,CCC(C)(C)NC(=O)C(c1ccccn1)N(C(=O)c1csnn1)c1ccccc1 (configuration not stated),3.1% (inactive)
8,Cc1cccc(-c2ncc(CN3CCC(CO)(CCCc4ccccc4)CC3)cn2)c1,5.8% (inactive)
9,Cn1c(-c2sc3cc(C(F)(F)F)cnc3c2-c2ccccc2)n[nH]c1=S,36.3% (active)
10,O=C(Nc1nnc(Cc2ccc(Cl)cc2)s1)c1cccnc1,0% (inactive)
11,COc1cc(CNC2CCCC2)c(Br)cc1OCc1ccccc1,1.4% (inactive)
12,COC(=O)c1cc(OC)ccc1-c1ccc(OC)cc1,9.8% (inactive)
13,O=C(C1CCN(S(=O)(=O)c2cccs2)CC1)N1CCCCCC1,-1.2% (inactive)
14,COCC1CCCN(Cc2nc(-c3ccc4c(c3)OCO4)no2)C1 (configuration not stated),10.9% (inactive)
15,CC1=C(C(=O)N(C)C)C(c2ccccc2OC(F)F)NC(=O)N1 (configuration not stated),6.7% (inactive)
16,Cc1cccc2nc(CSc3nc4[nH]ncc4c(=O)n3-c3cccc(Cl)c3)cc(=O)n12,3.8% (inactive)
17,CNC(=S)Nc1ccc([N+](=O)[O-])cc1,7.4% (inactive)
18,COC(=O)CSc1nccc(-c2cccs2)n1,4.8% (inactive)
19,Cc1nn(C)c(C(=O)NNC(=S)NC2CCCCC2)c1Cl,-8.4% (inactive)
20,CC(=O)n1c(C=Nc2ccccc2)c(O)c2ccccc21,22.7% (active)
21,COc1cc(NC(=O)COC(=O)c2cnc(C)cn2)c(C)cc1[N+](=O)[O-],-1% (inactive)

row,SMILES,activation
1,Cc1ccc(-c2cc(C(=O)NCc3cn(C)nc3C)c3cc(Br)ccc3n2)cc1,22.7% (active)
2,CCCCn1c(=O)c(C(C)=O)c(O)c2ccccc21,0.5% (inactive)
3,CC/C(=N\NC(=O)c1ccccc1Cl)c1ccc(Br)s1,4.2% (inactive)
4,Cc1ccc(OCC(=O)Nc2ccc(S(=O)(=O)Nc3ccccn3)cc2)cc1,2.2% (inactive)
5,CCN1CC(CN(C)Cc2nc(-c3ccc(Cl)cc3)no2)CC1=O (configuration not stated),-3.9% (inactive)
6,COc1cc2c(cc1OC)C(=O)NCC(C)(C)O2,9.4% (inactive)
7,CC(C)NC(=O)NC(=O)CSc1nnc(-c2ccccc2F)n1N,1.8% (inactive)
8,CCOc1cccc(C(=O)Nc2cccnc2)c1,4.5% (inactive)
9,COc1ccc(C2c3[nH]c4ccccc4c3CCN2CCCn2cccn2)cc1C (configuration not stated),-5% (inactive)
10,Cc1ccc(-c2nc(C)sc2CC(=O)O)cc1,-2% (inactive)
11,Cc1ccc(-c2csc(SCC(=O)Nc3cc(C)on3)n2)cc1,-4% (inactive)
12,COc1ccc(NC(=O)c2ccccc2CC[N+](=O)[O-])cc1,3.6% (inactive)
13,COc1ccc(/C(O)=C2/C(=O)C(=O)N(c3nc(C)c(C)s3)C2c2ccco2)cc1 (configuration not stated),22.1% (active)
14,COc1ccc(C(=O)OCC(=O)NCC2CCCO2)cc1[N+](=O)[O-] (configuration not stated),15% (inactive)
15,O=C(Nc1ccccc1Cl)c1ccccc1S(=O)(=O)c1ccccc1[N+](=O)[O-],2.9% (inactive)
16,O=C(O)c1ccn(COc2ccc(Br)cc2)n1,7.4% (inactive)
17,O=C(O)C1C2CC2CN1C(=O)c1ccc(Cl)cc1Cl (configuration not stated),4.2% (inactive)
18,CC(Sc1cccc[n+]1[O-])C(=O)Nc1cccc(S(=O)(=O)N2CCOCC2)c1 (configuration not stated),-5.3% (inactive)
19,N#Cc1c(C(F)(F)F)cc(-c2ccc(Cl)cc2)nc1SCC(=O)O,3.2% (inactive)
20,CCn1c(=O)cc(SCC(=O)NCc2ccc3c(c2)OCO3)c2ccccc21,21.9% (active)
21,Cc1ccc(OCC(=O)Nc2ccc(-c3nc4ncccc4o3)cc2)cc1,19.5% (active)

row,SMILES,activation
1,COCCCNC(=S)NNC(=O)C(O)(c1ccccc1)c1ccccc1,-2.3% (inactive)
2,Cc1cccc(OCc2nnc(SCC(=O)N3CCN(C(=O)c4ccco4)CC3)n2C)c1C,5.6% (inactive)
3,CC1(C)C(C=C(Cl)Cl)C1C(=O)N(Cc1ccc(Cl)cc1)C1CCS(=O)(=O)C1 (configuration not stated),1.5% (inactive)
4,CCN(CCCNC(=O)CSc1cc(=O)n(C)c2cc(Cl)ccc12)Cc1ccccc1,55.4% (active)
5,O=C(NCCCN1CCN(c2ccc(F)cc2)CC1)Nc1ccc([N+](=O)[O-])cc1,11.9% (inactive)
6,O=C(O)Cc1sc(-c2ccc(C(=O)O)cc2)nc1-c1ccccc1,12.4% (inactive)
7,Cc1ccc(C(=O)NCC(=O)O)cc1S(=O)(=O)N1CCCCC1,2.2% (inactive)
8,CC(C)C(NC(=O)C1CCC(C(C)(C)C)CC1)C(=O)NCCCN1CCCCC1 (configuration not stated),13.2% (inactive)
9,Cc1cc(C)c2c(c1)cc(C)c1nnc(SCC(=O)Nc3cc(C)on3)n12,22.2% (active)
10,COC(=O)c1ccc(S(=O)(=O)c2ccc(C(=O)OC)s2)s1,26.8% (active)
11,CCc1nc2ccccc2c(C(=O)OC2CCCCC2=O)c1C (configuration not stated),12.2% (inactive)
12,CC(=O)Nc1ccccc1OC(C)C(=O)N1CCC(C)CC1 (configuration not stated),3.2% (inactive)
13,Clc1ccc(N/N=C/c2cccs2)nn1,4.4% (inactive)
14,OCC1(CCc2ccccc2)CCN(Cc2ccc3nsnc3c2)CC1,35.7% (active)
15,CC(Sc1nncn1C)C(=O)Nc1cc(C(F)(F)F)ccc1N1CCOCC1 (configuration not stated),-2.1% (inactive)
16,Cc1ccc(/C=N/NC(=O)COc2ccccc2-c2ccccc2)cc1,2.1% (inactive)
17,CCSc1nc(-c2ccc(OC)cc2)cc(-c2ccc(OC)cc2)c1C#N,-1.5% (inactive)
18,CCOc1ccc(N=Cc2c(O)n(-c3cccc(C)n3)c(=O)c3ccccc23)cc1,1.1% (inactive)
19,O=C(COc1cccc2ccccc12)Nc1cc(S(=O)(=O)N2CCOCC2)ccc1N1CCOCC1,5.6% (inactive)
20,O=C(O)c1ccc(N/N=C/c2ccc3ncccc3c2)cc1,7.5% (inactive)
